In PubChem BioAssay (EPA / NIEHS):
Values joined by “and” are separate entries in the source; they are usually repeats but may differ in a detail not shown here. Equal entries are not always repeated. Where a structure was tested more than once in an assay, its records may differ in their call. Active and inactive are the calls of the source. Rule for the calls: active = hit-call score of the fitted dose curve at least 0.9, where 1 is the maximum; inactive = score below 0.9.

Columns and labels:
Conditions in all cases: mRNA level, 48 h; actives raise or lower the signal
[1] = read-out: Glutamate-cysteine ligase regulatory (GCLM), GCLM (gene 2730); assay: LTEA_HepaRG_GCLM: Life Technologies and Expression Analysis (LTEA) Assay for Glutamate-cysteine ligase regulatory (GCLM) using HepaRG (AID 2283500)
Outline: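 HepaRG, 48 h dosing, 100 uM top, half-log x8, 0.5% DMSO vehicle. Readout: GCLM mRNA by TaqMan qRT-PCR, housekeeping-normalized (ACTB/GAPDH/POLR2A). Curves fit bidirectionally vs DMSO baseline.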

[2] = read-out: Heat shock 70 kDa protein 1 (HSPA1A), gene 3303; assay: LTEA_HepaRG_HSPA1A: Life Technologies and Expression Analysis (LTEA) Assay for Heat shock 70 kDa protein 1 (HSPA1A) using HepaRG (AID 2283502)
Outline: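 HepaRG, 48 h exposure, 8-pt half-log CRC from 100 uM in 0.5% DMSO, duplicates. Readout: TaqMan qRT-PCR of HSPA1A mRNA, housekeeping-normalized (ACTB/GAPDH/POLR2A). Bidirectional fit vs 0.5% DMSO baseline.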

[3] = read-out: 3-Hydroxy-3-Methylglutaryl-CoA Synthase 2 (HMGCS2), HMGCS2 (gene 3158); assay: LTEA_HepaRG_HMGCS2: Life Technologies and Expression Analysis (LTEA) Assay for 3-Hydroxy-3-Methylglutaryl-CoA Synthase 2 (HMGCS2) using HepaRG (AID 2283504)
Outline: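 Readout is HMGCS2 transcript by qRT-PCR, housekeeping-normalised (ACTB/GAPDH/POLR2A) and fitted bidirectionally against 0.5% DMSO. Differentiated HepaRG cells received chemicals 48 h, duplicate wells, eight half-log concentrations topping at 100 uM.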

[4] = read-out: HGF (gene 3082); assay: LTEA_HepaRG_HGF: Life Technologies and Expression Analysis (LTEA) Assay for Hepatocyte Growth Facto (HGF) using HepaRG (AID 2283505)
Outline: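 HGF transcript was quantified by TaqMan qRT-PCR against three housekeeping genes after 48 h treatment of HepaRG cells. Exposure ran in duplicate over eight half-log steps topping at 100 uM in 0.5% DMSO vehicle.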

[5] = read-out: Insulin Like Growth Factor 1 (IGF1), IGF1 (gene 3479); assay: LTEA_HepaRG_IGF1: Life Technologies and Expression Analysis (LTEA) Assay for Insulin Like Growth Factor 1 (IGF1) using HepaRG (AID 2283506)
Outline: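 qRT-PCR readout of IGF1 mRNA, normalized to three housekeeping genes, after 48 h chemical exposure of HepaRG cells. Concentrations: 8-point half-log series, top 100 uM, 0.5% DMSO vehicle. Gain or loss fitted against DMSO baseline.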

[6] = read-out: Intercellular Adhesion Molecule 1 (ICAM1), ICAM1 (gene 3383); assay: LTEA_HepaRG_ICAM1: Life Technologies and Expression Analysis (LTEA) Assay for Intercellular Adhesion Molecule 1 (ICAM1) using HepaRG (AID 2283507)
Outline: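 ICAM1 transcript levels measured by qRT-PCR, normalized to three housekeeping genes (ACTB, GAPDH, POLR2A), after 48 h chemical exposure of HepaRG cells. Duplicate eight-point half-log series from 100 uM in 0.5% DMSO; gain or loss fitted against vehicle.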

[7] = read-out: Insulin-like growth factor-binding protein 1 (IGFBP1), IGFBP1 (gene 3484); assay: LTEA_HepaRG_IGFBP1: Life Technologies and Expression Analysis (LTEA) Assay for Insulin-like growth factor-binding protein 1 (IGFBP1) using HepaRG (AID 2283508)
Outline: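 Read-out is qRT-PCR transcript level normalized to three housekeeping genes, fitted in both directions against 0.5% DMSO. Differentiated HepaRG cells received eight half-log concentrations (top 100 uM) in duplicate for 48 h in serum-free induction medium.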

[8] = read-out: Interleukin 6 (IL6), IL6 (gene 3569); assay: LTEA_HepaRG_IL6: Life Technologies and Expression Analysis (LTEA) Assay for Interleukin 6 (IL6) using HepaRG (AID 2283509)
Outline: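 qRT-PCR read-out of IL6 transcript, normalized to three housekeeping genes, after 48 h chemical exposure of HepaRG cells; 8-point half-log series, top 100 uM, 0.5% DMSO vehicle. Bidirectional curve fitting against DMSO baseline.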

[9] = read-out: Interleukin 6 Receptor (IL6R), IL6R (gene 3570); assay: LTEA_HepaRG_IL6R: Life Technologies and Expression Analysis (LTEA) Assay for Interleukin 6 Receptor (IL6R) using HepaRG (AID 2283510);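 for AC50: differentiated human HepaRG liver cells in serum-free induction medium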
Outline: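 HepaRG, 48 h exposure, 8-pt half-log series, top 100 uM, 0.5% DMSO vehicle, duplicates. Read-out: TaqMan qRT-PCR of IL6R transcript, housekeeping-gene normalized. Gain or loss fitted relative to DMSO baseline.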

[10] = read-out: Potassium channel subfamily K member 1 (KCNK1), KCNK1 (gene 3775); assay: LTEA_HepaRG_KCNK1: Life Technologies and Expression Analysis (LTEA) Assay for Potassium channel subfamily K member 1 (KCNK1) using HepaRG (AID 2283511)
Outline: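 HepaRG, 48 h exposure, 8-pt half-log series top 100 uM, 0.5% DMSO vehicle, duplicates. Readout: KCNK1 transcript by qRT-PCR (Fluidigm array), housekeeping-normalized; bidirectional curve fit relative to DMSO baseline.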

[11] = read-out: Keratin 19 (KRT19), KRT19 (gene 3880); assay: LTEA_HepaRG_KRT19: Life Technologies and Expression Analysis (LTEA) Assay for Keratin 19 (KRT19) using HepaRG (AID 2283512)
Outline: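 KRT19 transcript measured by TaqMan qRT-PCR, referenced to three housekeeping genes, after HepaRG cells received test chemicals for 48 h. Eight half-log concentrations, top 100 uM, 0.5% DMSO vehicle; increases and decreases both fitted.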

[12] = read-out: JUN Transcription Factor, JUN (gene 3725); assay: LTEA_HepaRG_JUN: Life Technologies and Expression Analysis (LTEA) Assay for JUN Transcription Factor using HepaRG (AID 2283513)
Outline: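 HepaRG, 48 h exposure, 8-pt half-log series top 100 uM, 0.5% DMSO, duplicate. JUN mRNA by qRT-PCR (Fluidigm), housekeeping-normalized (ACTB/GAPDH/POLR2A); bidirectional curve fit vs DMSO baseline.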

[13] = read-out: Lipase C (LIPC), LIPC (gene 3990); assay: LTEA_HepaRG_LIPC: Life Technologies and Expression Analysis (LTEA) Assay for Lipase C (LIPC) using HepaRG (AID 2283514)
Outline: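 HepaRG, 48 h exposure, 8-pt half-log series from 100 uM in 0.5% DMSO, duplicates. Readout: LIPC mRNA by Fluidigm qRT-PCR, housekeeping-normalized (ACTB/GAPDH/POLR2A). Gain or loss fitted bidirectionally against DMSO baseline.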

[14] = read-out: Lipoprotein lipase (LPL), LPL (gene 4023); assay: LTEA_HepaRG_LPL: Life Technologies and Expression Analysis (LTEA) Assay for Lipoprotein lipase (LPL) using HepaRG (AID 2283515)
Outline: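 HepaRG, 48 h exposure, 8-pt half-log dilutions from 100 uM, 0.5% DMSO vehicle, duplicates; qRT-PCR (Fluidigm array) of LPL mRNA vs housekeeping genes; bidirectional curve fit relative to DMSO baseline.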

[15] = read-out: MicroRNA 122 (MIR122), gene 406906; assay: LTEA_HepaRG_MIR122: Life Technologies and Expression Analysis (LTEA) Assay for MicroRNA 122 (MIR122) using HepaRG (AID 2283516); note: the transcript read is the microRNA miR-122
Outline: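 qRT-PCR read-out (TaqMan, Fluidigm array), normalized to three housekeeping genes; HepaRG cells dosed 48 h at 8 concentrations up to 100 uM in 0.5% DMSO, duplicate; gain or loss fitted against DMSO baseline.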

[16] = read-out: matrix metalloproteinase-10 (MMP10), MMP10 (gene 4319); assay: LTEA_HepaRG_MMP10: Life Technologies and Expression Analysis (LTEA) Assay for matrix metalloproteinase-10 (MMP10) using HepaRG (AID 2283517)
Outline: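 Transcript levels come from Fluidigm qRT-PCR normalized to three housekeeping genes, with curves fitted bidirectionally against 0.5% DMSO. Human HepaRG cells were dosed for 48 hours at concentrations up to 100 uM.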

[17] = read-out: MYC, MYC (gene 4609); assay: LTEA_HepaRG_MYC: Life Technologies and Expression Analysis (LTEA) Assay for MYC using HepaRG (AID 2283518)
Outline: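 MYC transcript changes, up or down relative to 0.5% DMSO, from TaqMan qRT-PCR normalized to three housekeeping genes. Human HepaRG cultures received chemicals for 48 h at eight half-log concentrations up to 100 uM, in duplicate.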

[18] = read-out: matrix metalloproteinase-3 (MMP3), MMP3 (gene 4314); assay: LTEA_HepaRG_MMP3: Life Technologies and Expression Analysis (LTEA) Assay for matrix metalloproteinase-3 (MMP3) using HepaRG (AID 2283519)
Outline: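 qRT-PCR read-out of MMP3 mRNA (normalised to three housekeeping genes) in HepaRG liver cells after 48 h chemical exposure; 8-point half-log series, top 100 uM, 0.5% DMSO vehicle. Bidirectional curve fitting against DMSO baseline.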

[19] = read-out: Hypoxia-inducible factor 1-alpha (Homo sapiens) (UniProt Q16665); assay: LTEA_HepaRG_HIF1A: Life Technologies and Expression Analysis (LTEA) Assay for Hypoxia-inducible factor 1 (HIF1A) Trancription factor using HepaRG (AID 2283503)
Outline: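 Gain- or loss-of-signal HIF1A mRNA changes are fitted against a DMSO baseline. HepaRG cultures receive eight concentrations, highest 100 uM, for 48 h in serum-free induction medium with 0.5% DMSO.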

[20] = read-out: Glutathione S-transferase M3 (GSTM3), GSTM3 (gene 2947); assay: LTEA_HepaRG_GSTM3: Life Technologies and Expression Analysis (LTEA) Assay for Glutathione S-transferase M3 (GSTM3) using HepaRG (AID 2283501)
Outline: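 GSTM3 transcript levels came from Fluidigm TaqMan qRT-PCR normalized to three housekeeping genes, fitted in both directions against DMSO. HepaRG cultures received chemicals for 48 h in serum-free induction medium (0.5% DMSO), 8 half-log concentrations up to 100 uM, duplicate.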

Measured: AC50

Chain of Hypoxia-inducible factor 1-alpha (Homo sapiens) (Q16665 whole entry, looked up): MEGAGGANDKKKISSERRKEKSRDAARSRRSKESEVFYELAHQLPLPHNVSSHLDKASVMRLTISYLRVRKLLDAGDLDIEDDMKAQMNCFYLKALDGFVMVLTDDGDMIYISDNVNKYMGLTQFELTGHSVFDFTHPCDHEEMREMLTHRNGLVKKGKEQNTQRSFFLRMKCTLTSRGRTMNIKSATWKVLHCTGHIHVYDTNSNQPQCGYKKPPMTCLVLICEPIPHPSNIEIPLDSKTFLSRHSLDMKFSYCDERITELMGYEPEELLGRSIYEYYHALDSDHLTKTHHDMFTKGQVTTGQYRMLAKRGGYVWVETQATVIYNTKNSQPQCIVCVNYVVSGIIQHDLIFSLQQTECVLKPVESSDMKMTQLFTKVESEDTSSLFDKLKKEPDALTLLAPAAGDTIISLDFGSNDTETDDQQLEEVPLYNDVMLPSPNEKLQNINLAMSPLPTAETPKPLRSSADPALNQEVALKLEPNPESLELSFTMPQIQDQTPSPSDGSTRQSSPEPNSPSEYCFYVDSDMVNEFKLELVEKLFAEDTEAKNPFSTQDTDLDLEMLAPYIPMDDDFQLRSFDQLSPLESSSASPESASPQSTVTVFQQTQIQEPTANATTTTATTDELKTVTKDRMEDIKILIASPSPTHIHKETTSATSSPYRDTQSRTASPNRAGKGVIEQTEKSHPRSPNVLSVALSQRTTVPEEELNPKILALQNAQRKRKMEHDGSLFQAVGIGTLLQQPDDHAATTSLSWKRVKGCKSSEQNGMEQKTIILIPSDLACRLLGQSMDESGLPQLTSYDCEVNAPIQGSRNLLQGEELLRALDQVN

OCCOc1ccccc1
not listed: [19] | [20]
inactive: all other assays above

CCC(C)(C)C(=O)OC1=C(c2ccc(Cl)cc2Cl)C(=O)OC12CCCCC2
active: [3] 50 µM | [5] 31.1 µM | [14] 40.8 µM
not listed: [11] | [20]
inactive: all other assays above

C#CCN1C(=O)COc2cc(F)c(N3C(=O)C4=C(CCCC4)C3=O)cc21
active: [5] 23.5 µM | [13] 26.3 µM
not listed: [11] | [19] | [20]
inactive: all other assays above

ClC1C(Cl)C(Cl)C(Cl)C(Cl)C1Cl (stereo unspecified)
active: [3] 25.4 µM | [5] 6.89 µM
inactive: [1] | [2] | [19] | [3] | [4] | [6] | [7] | [8] | [9] | [10] | [11] | [12] | [13] | [14] | [15] | [16] | [17] | [18]

CC[C@H](C)[C@H]1O[C@]2(C=C[C@@H]1C)C[C@@H]1C[C@@H](C/C=C(\C)[C@@H](O[C@H]3C[C@H](OC)[C@@H](O[C@H]4C[C@H](OC)[C@@H](O)[C@H](C)O4)[C@H](C)O3)[C@@H](C)/C=C/C=C3\CO[C@@H]4[C@H](O)C(C)=C[C@@H](C(=O)O1)[C@]34O)O2 (tested in a mixture with another compound)
inactive: [4]
active: [1] 7.66 µM | [20] 9.57 µM | [2] 44.2 µM | [3] 16.2 µM | [5] 16 µM | [6] 13.6 µM | [7] 11.6 µM | [8] 18.6 µM | [9] 13.9 µM | [10] 16.8 µM | [11] 7.94 µM | [12] 18.8 µM | [13] 13.8 µM | [14] 13.5 µM | [15] 7.42 µM | [16] 11.7 µM | [17] 13.9 µM | [18] 40.2 µM

CCOC1Oc2ccc(OS(C)(=O)=O)cc2C1(C)C (stereo unspecified)
inactive: [2] | [4] | [6] | [10] | [12] | [16] | [18]
active: [1] 81.8 µM | [3] 79.4 µM | [5] 62.3 µM | [7] 79.4 µM | [8] 89.4 µM | [9] 60.7 µM | [11] 66 µM | [13] 74 µM | [14] 76.4 µM | [15] 78.7 µM | [17] 77.7 µM

Oc1ccc(Cl)cc1Cc1ccccc1
active: [3] 76.8 µM | [4] 83.5 µM | [7] 75.2 µM and 88.5 µM | [9] 83.6 µM | [13] 80.2 µM | [14] 82.2 µM and 89.3 µM | [15] 82.4 µM
inactive: [1] | [2] | [3] | [4] | [5] | [6] | [7] | [8] | [9] | [10] | [12] | [13] | [14] | [15] | [16] | [17] | [18]

O=[N+]([O-])/N=C1\NCCN1Cc1ccc(Cl)nc1
active: [2] 25 µM | [3] 33.9 µM | [5] 23 µM | [9] 39 µM | [13] 36.4 µM | [14] 33 µM | [15] 23.9 µM
not listed: [20]
inactive: all other assays above

CNC(=O)Oc1ccccc1OC(C)C
not listed: [19] | [20]
inactive: all other assays above

O=C1c2ccccc2C(=O)N1SC(Cl)(Cl)Cl
not listed: [11] | [20]
inactive: all other assays above

CCC(C)(NC(=O)c1cc(Cl)c(C)c(Cl)c1)C(=O)CCl (stereo unspecified)
active: [2] 89.2 µM | [3] 80.6 µM | [4] 77.4 µM | [7] 80.8 µM | [10] 50.2 µM | [13] 50.2 µM | [14] 90.1 µM | [15] 75.5 µM | [16] 50.2 µM | [17] 50.2 µM
inactive: [1] | [5] | [6] | [8] | [9] | [12] | [18]
